Compounds without any hit were thinned out: in the full panel of roughly 83,000, 20% have a hit.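 Percent growth is the endpoint: 0 to 100 indicates growth inhibition (40 means 60% inhibition), 0 means no net growth, and negative values indicate cell death.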 Activity calls are given as the source filed them. Rule for the calls: active = growth percent below 10; inactive = the rest.
Tested on: NCI-H226 lung
Experiment: NCI-60 one-dose screen, 48 h (100 = growth as untreated, 0 = no growth, -100 = all killed)
Conditions: 10 µM unless noted

**Q.** Which growth does the source give for COc1cc2c3c(c1)nc(C)n3CCC2 here?
**A.** 91.1% (inactive)

**Q.** Cc1sc2c(c1C)c(=O)nc1c(-c3nc4ccccc4s3)n[nH]n12 was tested. Which growth did it give?
**A.** 87.4% (inactive)

**Q.** How did the growth turn out when COc1cc2c(cc1OCCCCCN1CCN(c3ncnc4ccccc34)CC1)N=CC1CCCN1C2=O (centres undefined) was run?
**A.** -58.2% (active)

**Q.** For COc1cc2c(cc1OCCCCN1CCN(CC(=O)Nc3ccc(Cl)cc3C(=O)c3ccccc3Cl)CC1)N=CC1CCCN1C2=O (centres undefined), which growth is on record?
**A.** -88.1% (active)

**Q.** For CCOC(=O)C1=C(C)NC(=O)NC1c1cc(=O)oc2ccc(C)cc12 (centres undefined), which growth is on record?
**A.** 93.4% (inactive)

**Q.** With COc1ccc2nc3cc(Cl)ccc3c(Nc3ccc(N(C)C)cc3)c2c1 as the compound, how does the growth read?
**A.** 83.5% (inactive)

**Q.** Which growth does the source give for C[C@@H](C[C@H](CCO)c1cc(C(F)(F)F)cc(C(F)(F)F)c1)c1ccc2ccccc2c1 here?
**A.** 91.1% (inactive)

**Q.** Which growth does the source give for COc1ccc2c(CCCc3ccc(Cl)cc3Cl)c3[n+](cc2c1OC)CCc1cc2c(cc1-3)OCO2 here?
**A.** 14.6% (inactive)

**Q.** Which growth does the source give for COc1cc2c(cc1OCCCCCCN1CCN(c3ncnc4ccccc34)CC1)N=CC1CCCN1C2=O (centres undefined) here?
**A.** -54.9% (active)

**Q.** Which growth does the source give for c1cc[n+](Cc2c3ccccc3cc3c2ccc2ccccc23)cc1 here?
**A.** 26.3% (inactive)

**Q.** With CC(C)[C@@H]1CC[C@]2(CO2)[C@@H]2C(=O)OCC(C(=O)O)=C[C@H]21 as the compound, how does the growth read?
**A.** 25.5% (inactive)

**Q.** With N#Cc1c(NC(=O)c2cccs2)[n+]([O-])c2ccc(F)cc2[n+]1[O-] as the compound, how does the growth read?
**A.** 88.6% (inactive)

**Q.** Which growth does the source give for CC(CCCC(=O)O)c1ccoc1 (centres undefined) here?
**A.** 102% (inactive)

**Q.** Which growth does the source give for CCCCCCCC(=O)SCC/C=C/[C@@H]1CC(=O)NCc2nc(co2)C2=N[C@@](C)(CS2)C(=O)N[C@@H](C(C)C)C(=O)O1 here?
**A.** -10.4% (active)

**Q.** For Nc1c(C(=O)c2ccccc2)sc2nc(-c3cccs3)ccc12, which growth is on record?
**A.** 63.5% (inactive)

**Q.** How did the growth turn out when COc1ccc2c(CCCCC(c3ccccc3)c3ccccc3)c3[n+](cc2c1OC)CCc1cc2c(cc1-3)OCO2 was run?
**A.** -55% (active)

**Q.** How did the growth turn out when CC(C)(C)C(=O)OCOP(=O)(OCOC(=O)C(C)(C)C)C1CCCN(OC(=O)c2ccccc2)C1=O (centres undefined) was run?
**A.** 34.9% (inactive)

**Q.** With O=C(Cc1ccccc1)Nc1nnc(NC2CCN(c3nnc(NC(=O)Cc4ccccc4)s3)CC2)s1 as the compound, how does the growth read?
**A.** 98.7% (inactive)

**Q.** Which growth does the source give for CCCCCCC1(/C=N/NC(N)=O)NC(=O)NC1=O (centres undefined) here?
**A.** 91.4% (inactive)

**Q.** How did the growth turn out when CC(N)C(Cc1ccc(Cl)cc1)c1ccc(Cl)cc1 (centres undefined) was run?
**A.** 88.2% (inactive)

**Q.** Which growth does the source give for CC(C)[C@@H](C)/C=C/[C@@H](C)[C@H]1CCC2=C3C=CC4=CC(=O)CC[C@]4(C)[C@H]3CC[C@@]21C here?
**A.** 93.2% (inactive)

**Q.** How did the growth turn out when CCOC(=O)C1=C(C)N=C2Sc3cc(OC(F)(F)F)ccc3N2[C@H]1c1ccccn1 was run?
**A.** 57.6% (inactive)

**Q.** For COC(=O)[C@]12CC[C@@H](C)[C@H](C)[C@@H]1C1=CC[C@@H]3[C@@]4(C)C(c5cnco5)=C[C@@](C)(CO)C4=CC[C@@]3(C)[C@]1(C)CC2, which growth is on record?
**A.** 60% (inactive)

**Q.** Which growth does the source give for C=C1C(=O)O[C@H]2[C@H]1CC/C(Cn1cc(-c3cc(C)c(C)cc3C)nn1)=C\CC[C@@]1(C)O[C@@H]21 here?
**A.** -65.2% (active)

**Q.** For C=C1C(=O)O[C@H]2[C@H]1CC/C(CNC(=O)c1cc3cc(OC)ccc3[nH]1)=C\CC[C@@]1(C)O[C@@H]21, which growth is on record?
**A.** -40.5% (active)

**Q.** How did the growth turn out when C=CCC(=O)N[C@H](/C=C/C(=O)O)Cc1ccc(-c2cc(Cl)cc(Cl)c2)cc1 was run?
**A.** 86.2% (inactive)

**Q.** With NN1C(=O)CSC1=S as the compound, how does the growth read?
**A.** 100% (inactive)

**Q.** With CC(=O)C(C(C)=O)C(c1ccccc1)C(C(C)=O)C(C)=O as the compound, how does the growth read?
**A.** 90.9% (inactive)

**Q.** COc1cc(NCCN(CC(C)C)CC(C)C)c2ncc(C)cc2c1 was tested. Which growth did it give?
**A.** 90.5% (inactive)

**Q.** Which growth does the source give for COc1ccc2c(CCC(c3ccccc3)c3ccccc3)c3[n+](cc2c1OC)CCc1cc2c(cc1-3)OCO2 here?
**A.** 24.7% (inactive)

**Q.** For O=C1CC(c2ccc3c(c2)OCO3)c2ncn(-c3ccc(Cl)cc3)c2N1 (centres undefined), which growth is on record?
**A.** 69.8% (inactive)

**Q.** How did the growth turn out when Clc1nc(Cl)c2ncn(CC#CCn3cnc4c(Cl)nc(Cl)nc43)c2n1 was run?
**A.** 5.54% (active)

**Q.** For COc1ccc(C2CC(=O)c3c(O)c(OC)c(OC)c(OC)c3O2)c(O)c1 (centres undefined), which growth is on record?
**A.** 66.8% (inactive)

**Q.** For C[N+](C)(CCOC(c1ccccc1)c1ccccc1)CC(=O)OCc1ccccc1, which growth is on record?
**A.** 91.8% (inactive)

**Q.** How did the growth turn out when Nc1c2c(c(O)c3c1=C(CO)C=N3)=NCCS2 was run?
**A.** -85.9% (active)

**Q.** For Cc1cccc(NC(=O)[C@@H]2c3ccccc3C(=O)N(c3ccc(Cl)cc3)[C@H]2c2ccc(Cl)cc2)n1, which growth is on record?
**A.** 55.1% (inactive)

**Q.** For CC(N)C(Cc1ccccc1)c1ccc(Cl)cc1 (centres undefined), which growth is on record?
**A.** 89.3% (inactive)

**Q.** With C=CCCCC(=O)CCC(=O)OCC1O[C@@H](O[C@@H]2C(O)[C@@H](OC(C)=O)C(C)O[C@H]2O[C@H](CC=C)CCCCC)C(O)[C@@H](OC(=O)/C(C)=C/C)[C@@H]1OC(=O)/C=C/c1ccccc1 (some centres undefined) as the compound, how does the growth read?
**A.** 9.34% (active)

**Q.** With COc1ccc2c(c1OC)C(=O)O[C@@H]2[C@H]1c2c(c(C#CC#Cc3ccc(F)c(F)c3)c3c(c2OC)OCO3)CCN1C as the compound, how does the growth read?
**A.** 95.1% (inactive)
